± gives the standard deviation of the averaged measurements. Over roughly 33,000 sequences, “E-score (dimensionless, -0.5 to 0.5)” has its median near -0.046; the highest 2% begin near 0.36. Only a selection was taken, and the highest values are over-represented in it overall.
What follows are sequences tested on T1, SpTbr T-box DNA-binding domain (GST fusion) (assay: PBM E-score of 8-mer (E-score (dimensionless, -0.5 to 0.5)); Tbr is Tbrain of the sea star Patiria miniata (Pm) or the sea urchin Strongylocentrotus purpuratus (Sp); higher = stronger binding preference). Settings: the construct has about 5 more residues each side.
T1 sequence: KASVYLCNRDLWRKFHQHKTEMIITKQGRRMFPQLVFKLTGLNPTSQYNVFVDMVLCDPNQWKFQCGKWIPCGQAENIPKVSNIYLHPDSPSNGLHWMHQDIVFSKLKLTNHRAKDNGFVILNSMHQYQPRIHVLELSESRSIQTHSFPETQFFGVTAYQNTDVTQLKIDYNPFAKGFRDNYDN
How it was run: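 Each ungapped 8-mer received an enrichment E-score from the Universal PBM Analysis Suite, averaged over duplicate arrays. The proteins were Tbr T-box DNA-binding domains, covering the whole T-box plus about five flanking residues, fused to GST and expressed in BL21 E. coli at 20 °C before glutathione affinity purification. Universal Agilent oligonucleotide arrays were made double-stranded by primer extension and incubated with 200 nM protein in PBS (pH 7.5). The arrays were then scanned and quantified, and every 8-mer was scored from probe intensities.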

Row | Sequence | PBM E-score of 8-mer
1 | ACTGTCAT | 0.196 ± 0.032
2 | AGCATCTG | -0.116 ± 0.028
3 | GGCCACTA | -0.0216 ± 0.031
4 | ACCACACG | 0.26 ± 0.039
5 | GGGTGTCA | 0.475 ± 0.0055
6 | AGTGATAA | 0.278 ± 0.067
7 | ATACTTGC | 0.0754 ± 0.026
8 | CTCACACA | 0.438 ± 0.0081
9 | ACTGTCAA | 0.183 ± 0.035
10 | CATGCGCC | -0.226 ± 0.0069
11 | ACTCTCCG | -0.0225 ± 0.053
12 | GGTCGCAA | 0.208 ± 0.029
13 | CTTGACGC | 0.324 ± 0.011
14 | CGACACCA | 0.387 ± 0.014
15 | ACGTGATG | 0.0808 ± 0.05
16 | GTTCATCA | 0.0211 ± 0.0087
17 | TGTGCGAA | 0.458 ± 0.0092
18 | AAAAGGTC | -0.00656 ± 0.018
19 | GGTGTTAA | 0.472 ± 0.0062
20 | GCAGCGCC | 0.189 ± 0.062
21 | ACCGTGTG | 0.203 ± 0.052
22 | GACCACCC | -0.0294 ± 0.0021
23 | AACACCCA | 0.293 ± 0.035
24 | CTGCTAAA | 0.0425 ± 0.15
25 | CAGCAGAG | -0.0309 ± 0.05

Row | Sequence | PBM E-score of 8-mer
26 | AGAGCAAT | -0.132 ± 0.0051
27 | CACACCAG | 0.386 ± 0.036
28 | CTTAGCAA | 0.0388 ± 0.079
29 | CCGACACC | 0.438 ± 0.0068
30 | GAGTGACA | 0.343 ± 0.033
31 | ACAGGTGC | 0.436 ± 0.013
32 | GGTCTACA | -0.0571 ± 0.025
33 | ATTACTTA | -0.154 ± 0.05
34 | CACAGCGC | 0.0949 ± 0.014
35 | GTCAACAC | 0.434 ± 0.0065
36 | GCGCTGTA | 0.206 ± 0.014
37 | CAGGTCGC | 0.225 ± 0.038
38 | AGGTAGCG | 0.143 ± 0.04
39 | AAGGGGCA | -0.297 ± 0.042
40 | GGTGTAAC | 0.349 ± 0.014
41 | CAGCTGCC | -0.0128 ± 0.074
42 | CGGCGTCA | 0.223 ± 0.02
43 | GACACCAC | 0.367 ± 0.039
44 | CTTGCCAA | 0.153 ± 0.021
45 | GGGTGACA | 0.4258 ± 0.0018
46 | AGCGAAAA | -0.0276 ± 0.011
47 | TAGGGGCA | -0.127 ± 0.04
48 | AGTCGCAA | 0.132 ± 0.0059
49 | AACTGGTG | 0.188 ± 0.02
50 | CCACCCGC | 0.105 ± 0.028

Row | Sequence | PBM E-score of 8-mer
51 | AAGGTGCT | 0.4354 ± 0.0022
52 | GATTCACA | 0.392 ± 0.0093
53 | AATGTGTC | 0.413 ± 0.012
54 | CTCACATA | 0.157 ± 0.034
55 | AAAGCGCT | 0.0608 ± 0.028
56 | CATGAAAC | -0.146 ± 0.031
57 | CTTTAAGC | -0.136 ± 0.004
58 | CGCTCAAA | 0.00388 ± 0.065
59 | TCAATCGA | -0.0374 ± 0.037
60 | CTGACAAC | 0.259 ± 0.018
61 | ACCTGTGC | 0.151 ± 0.018
62 | AGGGGGTG | 0.269 ± 0.055
63 | CACATTCA | 0.21 ± 0.041
64 | CGACTGAC | 0.0364 ± 0.013
65 | GGGCGAAC | -0.0364 ± 0.016
66 | CTTACACA | 0.276 ± 0.035
67 | CGTGCCAC | 0.254 ± 0.041
68 | ACATATCC | -0.0962 ± 0.058
69 | ATCACAAA | 0.106 ± 0.014
70 | AGCACCGA | -0.094 ± 0.013
71 | GCCACCTA | 0.285 ± 0.036
72 | GCGGAGAA | 0.059 ± 0.053
73 | ACGCGTGA | 0.407 ± 0.0058
74 | AGGTCTTA | -0.0667 ± 0.12
75 | ATCACGCG | 0.357 ± 0.012

Row | Sequence | PBM E-score of 8-mer
76 | AATCTCTC | -0.1 ± 0.11
77 | AGCGACAC | 0.332 ± 0.022
78 | CGTAGTGC | -0.0779 ± 0.017
79 | ATCAGGTG | 0.386 ± 0.015
80 | CCCAACAC | 0.343 ± 0.013
81 | AAGTTTGA | -0.0385 ± 0.021
82 | CGCGAAAG | 0.387 ± 0.015
83 | CTGTTGGA | 0.0702 ± 0.044
84 | GAAGTGTA | 0.304 ± 0.0081
85 | CTCACCAA | 0.133 ± 0.059
86 | TGCGTGAA | 0.3936 ± 0.0023
87 | AGTAGGAG | -0.00869 ± 0.02
88 | TGAGAGAA | 0.0644 ± 0.036
89 | GTGTTAAA | 0.395 ± 0.026
90 | ACACCTTC | 0.4746 ± 0.0017
91 | CATCGCAG | 0.109 ± 0.046
92 | AATGACAG | 0.0199 ± 0.049
93 | ATCTAGAA | -0.151 ± 0.049
94 | AAGTTAAA | 0.0719 ± 0.053
95 | CTTGTCAA | 0.355 ± 0.0065
96 | CATTCACC | -0.0478 ± 0.011
97 | TGCATCAA | -0.0456 ± 0.044
98 | AACGGGAT | -0.0959 ± 0.041
99 | ATAGGCTG | 0.0188 ± 0.056
100 | CTCGCGCC | 0.412 ± 0.031

Row | Sequence | PBM E-score of 8-mer
101 | GTGGCCAC | 0.225 ± 0.026
102 | GTGTGTCA | 0.346 ± 0.0092
103 | CGAAGCCG | 0.244 ± 0.045
104 | GGTGACGA | 0.418 ± 0.018
105 | ACACCTGT | 0.4669 ± 0.0038
106 | GCTCACAA | 0.174 ± 0.018
107 | CGCGTCAC | 0.277 ± 0.039
108 | ACTTGTGG | 0.205 ± 0.00054
109 | CCTACTAA | -0.0157 ± 0.06
110 | ATAACCGA | -0.206 ± 0.066
111 | CACACACC | 0.454 ± 0.013
112 | GCGCGAAA | 0.4374 ± 0.0039
113 | TGTGTCAA | 0.398 ± 0.011
114 | CTCACATC | 0.377 ± 0.013
115 | ATCCACAG | -0.0171 ± 0.029
116 | TGTGAAAA | 0.394 ± 0.048
117 | ACGTTCAG | -0.122 ± 0.029
118 | AGTGTGTA | 0.229 ± 0.018
119 | CCACCTCG | 0.228 ± 0.019
120 | AAATGTGG | 0.114 ± 0.01
121 | GCGCGCCA | 0.133 ± 0.087
122 | CACTCTCA | 0.317 ± 0.00081
123 | AGGAGGTG | 0.391 ± 0.03
124 | AGCACCGG | -0.0409 ± 0.027
125 | CGGTTATA | -0.00559 ± 0.033

Row | Sequence | PBM E-score of 8-mer
126 | ACTTAAGT | -0.0767 ± 0.13
127 | ATACCTTA | 0.1245 ± 0.00057
128 | CCCAAATC | -0.108 ± 0.11
129 | GCCCCAAC | 0.133 ± 0.059
130 | CGTGCACG | 0.00996 ± 0.044
131 | TGGTGACA | 0.39 ± 0.0062
132 | GTCACAGA | 0.0552 ± 0.0087
133 | CCGCGACG | 0.0384 ± 0.061
134 | CAAGGTGC | 0.421 ± 0.0087
135 | AAAGTGGT | 0.00031 ± 0.043
136 | CACAAACC | -0.19 ± 0.028
137 | ACCATTGA | 0.0727 ± 0.061
138 | TGTGCCAA | 0.364 ± 0.021
139 | AGGGTGTA | 0.307 ± 0.035
140 | AGGTGACT | 0.276 ± 0.001
141 | AACCTAGC | -0.0309 ± 0.0034
142 | ATGTGTTC | 0.111 ± 0.064
143 | ATGTGCGC | 0.211 ± 0.054
144 | GATAACAC | 0.414 ± 0.022
145 | TGCTAACA | 0.369 ± 0.022
146 | CCACAACC | 0.113 ± 0.015
147 | CCAGGTGC | 0.3516 ± 0.00069
148 | ACGTGAGA | 0.3312 ± 0.0033
149 | AGGCGACG | 0.301 ± 0.066
150 | AAAAGGTG | 0.41 ± 0.0094

Row | Sequence | PBM E-score of 8-mer
151 | CCGGTTCC | -0.27 ± 0.0077
152 | AGCTAGCT | 0.0778 ± 0.066
153 | GGATCCAC | -0.00958 ± 0.069
154 | AGATCTCA | 0.098 ± 0.054
155 | TAGTGCGA | 0.4025 ± 0.0017
156 | CGGAGACA | -0.0395 ± 0.021
157 | CATCGCAC | 0.376 ± 0.019
158 | AAACCATC | -0.0776 ± 0.02
159 | GGCAACAA | 0.13 ± 0.019
160 | CAGACTCA | -0.0949 ± 0.051
161 | GACCTACA | -0.0944 ± 0.046
162 | CAAGCACC | 0.0313 ± 0.011
163 | AGCATTAT | 0.00754 ± 0.061
164 | CACAAGTG | 0.38 ± 0.016
165 | AGATGTTC | 0.0355 ± 0.018
166 | CACACGTG | 0.383 ± 0.0078
167 | GGTGCAAC | 0.176 ± 0.012
168 | GCTCTCAC | 0.312 ± 0.028
169 | GCGCGCGC | 0.0386 ± 0.035
170 | GACGCCCA | -0.0155 ± 0.091
171 | TATGACAA | 0.0285 ± 0.073
172 | ATGGGCCG | -0.31 ± 0.017

Source: the supplement of paper PMC4166925
